From PubChem
RGS4 inhibitor: Inhibitors of Regulator of G Protein Signaling (RGS) 4: qHTS; Regulator of G-protein signaling 4 (Homo sapiens), P49798; Transcreener GDP fluorescence polarization, RGS4-accelerated GTP hydrolysis; Potency, µM (highest dose often 114 µM), without a hit: at the top dose activity change, negative = inhibition, most hits filed as inhibitors; 390,000 tested, 0.039% active; AID 504845, 2011; active = well fitted curve in the direction sought with a large enough effect; inconclusive = small, poorly fitted or top-dose-only effect, or another doubt; inactive = no such curve, though single readings can be large; an effect the other way counts as inactive or inconclusive; also: potency is read from the fitted curve at half-maximal effect; % is scaled to controls: 0 for no effect and ±100 for the full control effect; nearly all actives have a fitted effect of over 75% in size
Target sequence (P49798 whole entry, looked up): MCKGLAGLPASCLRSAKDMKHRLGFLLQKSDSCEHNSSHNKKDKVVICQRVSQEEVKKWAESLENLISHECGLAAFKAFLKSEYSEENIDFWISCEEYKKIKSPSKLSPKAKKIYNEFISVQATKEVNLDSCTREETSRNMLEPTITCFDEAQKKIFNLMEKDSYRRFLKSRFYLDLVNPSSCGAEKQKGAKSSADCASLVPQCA
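MLSMR compounds (23 nl, pin-transferred) preincubated 10 min at room temperature with a 500nM (2x) first reagent, then RGS4 at 900nM (2x) plus Transcreener GDP mix added; fluorescence polarization (620/688 nm) read before and after 90 min at 30 °C.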
Glioma ERSR ind: qHTS for Inducers of the Endoplasmic Reticulum Stress Response (ERSR) in Human Glioma: qHTS; U87-MG GRP78 promoter luciferase reporter, 16 h; Potency, µM, inactives show at the highest dose activation, hits mostly activators; 420,000 tested, 0.02% active; AID 602332, 2012; active = well fitted curve in the direction sought with a large enough effect; inconclusive = small, poorly fitted or top-dose-only effect, or another doubt; inactive = no such curve, though single readings can be large; an effect the other way counts as inactive or inconclusive; also: potency is read from the fitted curve at half-maximal effect; series mostly up to about 76 µM; % of control where 0% means no effect; nearly all actives have a fitted effect of over 35% in size
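Stably transfected U87-MG human glioma cells carrying a GRP78-based luminescent sensor were seeded at 1000 cells/well, pin-dosed with compounds and incubated 16 h. Luciferase reagent was then added, and end-point luminescence was read after 10 min at room temperature.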
pAkt inh: HTS Assay for Inhibitors of Akt Phophorylation: Primary Screen; Neuro2A IGF-stimulated pAkt S473 HTRF, 20 min; stronger effect = lower value; AID 651550, 2012; activity change, % for hits at 50 µM; 360,000 tested, 0.32% active; in the data active = activity change below about -80%; inconclusive = mostly about -51% to -80%; also: % is scaled to controls: 0 for no effect and ±100 for the full control effect
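Neuro2A cells in DMEM with 0.5% FBS, overnight at 37 deg C, given compound at single 50 µM final, then IGF (6 nM final) for 20 min at 37 deg C. Lysed; phospho-Akt Ser473 by HTRF after 24 h, 665/615 ratio.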
Six1-Eya2 blk: qHTS Assay for Inhibitors of the Six1/Eya2 Interaction | Homeobox protein SIX1 (Homo sapiens) + Protein phosphatase EYA2 (Homo sapiens), … | AlphaScreen GST-Six1/His-Eya2 binding, biochemical; stronger effect = lower value | activity change, % (no concentration beside the values) | 360,000 tested, 0.56% active | AID 651725, 2012; also: % is scaled to controls: 0 for no effect and ±100 for the full control effect
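Six1/Eya2 binding was read as AlphaScreen signal after compounds were pinned into GST-Six1 plus His-tagged Eya2 (5X stock 250/500 nM) in pH 8.0 Tris/NaCl/TCEP buffer, beads added, then incubated 1 h, 37 C, dark.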
CtBP-E1A blk: qHTS Assay for Inhibitors of the CtBP/E1A Interaction | CtBP / adenovirus E1A interaction (AlphaScreen) | AlphaScreen GST-E1A/His-CtBP binding, 1536-well; stronger effect = lower value | activity change, % (concentration not given with the values) | 340,000 tested, 0.49% active | AID 651724, 2012; also: % is scaled to controls: 0 for no effect and ±100 for the full control effect
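Steps: dispense buffer (Tris pH 8.0, NaCl 300 mM, TCEP 1 mM, BSA, Tween 20); add 5X protein mix (GST-E1A, His-CtBP, 125 nM each); pin 23 nL compound; 2 h at 37 °C, dark; add 5X beads (50 ug/mL); 1 h; read.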
* hit, by the source's call; ! = not confirmed by another sample; [ ] = another dose, or the depositor's remark. Only some compounds are listed: those with a hit (about 0.88% of all), similar ones and a draw of the others. Rule as the data show it, unless noted: active = activity change below about -65%; inconclusive = mostly about -30% to -63%; inactive = weaker than that.

Results for Cc1cnc(NC(=O)c2ccc3c(c2)C(=O)N(Cc2ccco2)C3=O)s1 ?
RGS4 inhibitor: -3.4%; Glioma ERSR ind: -4.0%; pAkt inh: -119.5%*; Six1-Eya2 blk: 1.7; CtBP-E1A blk: 3.5

Results for NC(=S)NCCC[C@H](N)C(=O)O ?
RGS4 inhibitor: 10.6µM*!; Glioma ERSR ind: -2.7%

How did Cc1c(C)c2cccnc2c2ncccc12 do in these assays?
RGS4 inhibitor: -13.1%; Glioma ERSR ind: -7.6%; pAkt inh: inactive; Six1-Eya2 blk: -92.5*; CtBP-E1A blk: -95.4*

What do the screens show for `Cc1ccc(NC(=O)CN2C(=O)N/C(=C/c3cccn3-c3ccc(C(=O)O)cc3)C2=O)cc1`?
RGS4 inhibitor: -21.7%; Glioma ERSR ind: 2.5%; pAkt inh: inactive; Six1-Eya2 blk: -73.9*; CtBP-E1A blk: 12.1

What do the screens show for `O=C1CCCN1CC(O)CS(=O)(=O)c1ccc(Cl)cc1` (stereo not given)?
RGS4 inhibitor: -6.2%; Glioma ERSR ind: -2.9%; pAkt inh: inactive; Six1-Eya2 blk: -0.1; CtBP-E1A blk: 9.4

Results for O=C(NCC1Cc2cccc(-c3ncccn3)c2O1)C1CCCO1 (stereo not given) ?
Glioma ERSR ind: -4.1%

What do the screens show for `COc1ccc(N2CCC(CNC(=S)Nc3cc(C)cc(C)c3)C2)cc1` (stereo not given)?
RGS4 inhibitor: -25.7%; Glioma ERSR ind: 0.0%; pAkt inh: inactive; Six1-Eya2 blk: -65.7*; CtBP-E1A blk: -70.4*

What do the screens show for `O=C(N/N=C/C=C/c1ccccc1)c1cnccn1`?
RGS4 inhibitor: -35.1%; Glioma ERSR ind: 1.8%; pAkt inh: inactive; Six1-Eya2 blk: 13.4; CtBP-E1A blk: 0.0

Results for c1ccc(-c2cnnc(-c3ccccn3)n2)cc1 ?
RGS4 inhibitor: -7.3%; Glioma ERSR ind: -1.2%; pAkt inh: inactive; Six1-Eya2 blk: -88.0*; CtBP-E1A blk: -76.1*

Results for CC1=NN(c2ccc(C(F)(F)F)cn2)C(=O)C1 ?
RGS4 inhibitor: 21.1%; Glioma ERSR ind: 0.2%; pAkt inh: inactive; Six1-Eya2 blk: -68.2*; CtBP-E1A blk: inconclusive

How did CN1CCN(Cc2cc(COCc3ccccc3)c3cccnc3c2O)CC1 do in these assays?
RGS4 inhibitor: -7.4%; Glioma ERSR ind: -1.3%; pAkt inh: inactive; Six1-Eya2 blk: -88.8*; CtBP-E1A blk: -94.2*

What do the screens show for `O=C(NCc1ccccn1)C1CCCN(Cc2cnn(-c3ccccc3)c2-n2cccc2)C1` (stereo not given)?
RGS4 inhibitor: 0.8%; Glioma ERSR ind: 1.6%; pAkt inh: -98.1%*; Six1-Eya2 blk: -1.3; CtBP-E1A blk: -4.0

How did O=C(CCl)c1ccc2c(c1)CCCC2 do in these assays?
Glioma ERSR ind: 5.7%

Results for CN(C)c1ccc(N=Nc2ccc(/C=C/c3ccnc4ccccc34)cc2)cc1 ?
Glioma ERSR ind: -2.9%

How did CC(=O)Nc1ccc(C(=O)Nc2nc(-c3ccccn3)cs2)cc1 do in these assays?
RGS4 inhibitor: inconclusive; Glioma ERSR ind: 3.9%; pAkt inh: inactive; Six1-Eya2 blk: -81.4*; CtBP-E1A blk: -90.9*

What do the screens show for `Nc1ncnc(N)c1N=Nc1ccccc1`?
RGS4 inhibitor: 33.5%; Glioma ERSR ind: -6.6%; pAkt inh: inactive; Six1-Eya2 blk: -5.2; CtBP-E1A blk: -22.4

Results for CN(C)c1ccc(/C=C/c2cc3ccccc3cn2)cc1 ?
Glioma ERSR ind: -2.8%

Results for C=CC(=O)c1ccc(CCCCCC)cc1 ?
RGS4 inhibitor: 2.67µM*; Glioma ERSR ind: -4.0%

Results for CCC(C)NC(=O)CSc1nc2n[nH]c(C)c2c(=N)n1-c1ccc(OC)cc1 (stereo not given) ?
RGS4 inhibitor: -9.5%; Glioma ERSR ind: 0.9%; pAkt inh: inactive; Six1-Eya2 blk: -74.1*; CtBP-E1A blk: -84.6*

How did Cc1cccnc1NC(=O)c1ccc(Cl)c(S(=O)(=O)N2CCCCCC2)c1 do in these assays?
RGS4 inhibitor: -17.6%; Glioma ERSR ind: -2.6%; pAkt inh: inactive; Six1-Eya2 blk: 16.9; CtBP-E1A blk: 0.0

Results for CS(=O)(=O)N(CCc1ccccc1)CC(=O)Nc1ccc2c(c1)OCO2 ?
RGS4 inhibitor: 2.1%; Glioma ERSR ind: -1.9%; pAkt inh: -104.7%*; Six1-Eya2 blk: -2.8; CtBP-E1A blk: -9.6

Results for O=C(Nc1nc2ccccc2[nH]1)c1ccc(S(=O)(=O)N2CCOCC2)cc1 ?
RGS4 inhibitor: 6.8%; Glioma ERSR ind: 4.5%; pAkt inh: inactive; Six1-Eya2 blk: -1.5

Results for S=C1SCN(Cc2ccccn2)CN1Cc1ccco1 ?
RGS4 inhibitor: inconclusive; Glioma ERSR ind: -1.2%; pAkt inh: inactive; Six1-Eya2 blk: -80.5*; CtBP-E1A blk: inconclusive

Results for CNC(=S)N=Nc1c(O)[nH]c2ccc(C(C)C)cc12 ?
RGS4 inhibitor: -7.4%; Glioma ERSR ind: -1.7%; pAkt inh: inactive; Six1-Eya2 blk: inconclusive; CtBP-E1A blk: -28.4

How did C[C@@H]1[C@H](c2ccccc2)OCCS(=O)(=O)N1Cc1ccccc1F do in these assays?
Glioma ERSR ind: -2.4%

What do the screens show for `COc1ccc(CNC(=O)c2cnn(-c3nccc(-c4ccco4)n3)c2C)cc1OC`?
Glioma ERSR ind: 2.5%

Results for COCC1CCCN(Cc2ccc3c(c2)CN(C(=O)c2cnn(C(C)C)c2)CCO3)C1 (stereo not given) ?
Glioma ERSR ind: -2.2%

Results for Oc1c(Cl)cc(Cl)cc1CNc1ccc(Br)cn1 ?
RGS4 inhibitor: 18.8%; Glioma ERSR ind: -4.7%; pAkt inh: inactive; Six1-Eya2 blk: -70.1*; CtBP-E1A blk: -75.1*

Results for O=C(N[C@@H]1c2ccccc2C2(CCN(C(=O)c3cc4ccccc4oc3=O)CC2)[C@H]1O)c1cccnc1 ?
Glioma ERSR ind: -5.7%

What do the screens show for `O=S(=O)(c1cccc(F)c1)N1CCN(c2nc(-c3cccs3)nc3ccccc23)CC1`?
RGS4 inhibitor: 8.2%; Glioma ERSR ind: -0.1%
